Assay results taken from ChEMBL document CHEMBL1961873, “Compounds: GSK PKIS; Assays: Nanosyn kinase panel” (2012).
Where “and” joins values, the source holds several entries; their conditions need not be identical. Identical values can stand only once.

Columns and labels:
[1] = target: RAC-alpha serine/threonine-protein kinase (Homo sapiens) (UniProt P31749); conditions: at 0.1 µM
[2] = target: RAC-alpha serine/threonine-protein kinase (Homo sapiens) (UniProt P31749); conditions: at 1 µM
[3] = target: RAC-beta serine/threonine-protein kinase (Homo sapiens) (UniProt P31751); conditions: at 0.1 µM
RAC-beta serine/threonine-protein kinase (Homo sapiens), sequence (P31751 whole entry): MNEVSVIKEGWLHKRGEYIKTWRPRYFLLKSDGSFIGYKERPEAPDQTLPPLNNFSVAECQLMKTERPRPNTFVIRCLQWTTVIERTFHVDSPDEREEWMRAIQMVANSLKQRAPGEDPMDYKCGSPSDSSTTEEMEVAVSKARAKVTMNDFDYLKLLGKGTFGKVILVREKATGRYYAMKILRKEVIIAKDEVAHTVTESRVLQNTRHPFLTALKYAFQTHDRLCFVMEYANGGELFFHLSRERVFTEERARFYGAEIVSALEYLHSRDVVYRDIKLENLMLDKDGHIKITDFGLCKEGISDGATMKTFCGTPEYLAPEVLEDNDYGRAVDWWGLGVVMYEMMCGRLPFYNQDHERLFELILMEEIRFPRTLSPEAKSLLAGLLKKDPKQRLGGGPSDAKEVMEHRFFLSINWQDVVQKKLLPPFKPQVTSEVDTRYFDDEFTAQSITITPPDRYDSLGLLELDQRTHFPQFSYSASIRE

[4] = target: RAC-beta serine/threonine-protein kinase (Homo sapiens) (UniProt P31751); conditions: at 1 µM
[5] = target: RAC-gamma serine/threonine-protein kinase (Homo sapiens) (UniProt Q9Y243); conditions: at 0.1 µM
RAC-gamma serine/threonine-protein kinase (Homo sapiens), sequence (Q9Y243 whole entry): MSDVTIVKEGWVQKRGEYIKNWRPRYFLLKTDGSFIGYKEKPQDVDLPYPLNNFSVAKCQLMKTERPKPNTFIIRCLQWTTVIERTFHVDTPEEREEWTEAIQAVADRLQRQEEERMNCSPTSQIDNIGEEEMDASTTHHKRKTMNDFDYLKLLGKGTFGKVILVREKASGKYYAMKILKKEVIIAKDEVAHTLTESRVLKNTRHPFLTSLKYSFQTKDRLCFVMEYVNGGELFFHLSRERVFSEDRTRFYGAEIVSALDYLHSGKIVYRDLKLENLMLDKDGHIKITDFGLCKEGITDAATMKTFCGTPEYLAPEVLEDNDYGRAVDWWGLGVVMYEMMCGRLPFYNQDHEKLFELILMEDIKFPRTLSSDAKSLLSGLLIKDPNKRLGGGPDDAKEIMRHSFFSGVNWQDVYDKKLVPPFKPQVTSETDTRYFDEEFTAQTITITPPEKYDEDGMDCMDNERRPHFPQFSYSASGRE

[6] = target: RAC-gamma serine/threonine-protein kinase (Homo sapiens) (UniProt Q9Y243); conditions: at 1 µM
[7] = target: G protein-coupled receptor kinase 6 (Homo sapiens) (UniProt P43250); conditions: at 0.1 µM
G protein-coupled receptor kinase 6 (Homo sapiens), sequence (P43250 whole entry, looked up): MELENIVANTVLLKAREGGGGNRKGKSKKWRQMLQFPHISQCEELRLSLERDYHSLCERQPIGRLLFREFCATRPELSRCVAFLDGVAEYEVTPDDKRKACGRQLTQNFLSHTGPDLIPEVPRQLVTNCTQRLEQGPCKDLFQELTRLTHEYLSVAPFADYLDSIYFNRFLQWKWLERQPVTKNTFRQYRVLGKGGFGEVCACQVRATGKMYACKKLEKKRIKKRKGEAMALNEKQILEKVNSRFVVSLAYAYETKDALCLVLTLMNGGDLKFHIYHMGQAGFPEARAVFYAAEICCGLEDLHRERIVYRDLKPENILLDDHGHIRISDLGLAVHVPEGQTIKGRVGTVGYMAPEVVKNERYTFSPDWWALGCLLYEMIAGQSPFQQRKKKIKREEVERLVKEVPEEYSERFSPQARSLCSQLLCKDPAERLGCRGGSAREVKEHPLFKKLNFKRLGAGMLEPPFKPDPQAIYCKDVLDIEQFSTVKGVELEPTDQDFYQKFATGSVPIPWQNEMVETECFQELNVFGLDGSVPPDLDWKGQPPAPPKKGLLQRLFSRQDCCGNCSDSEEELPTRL

[8] = target: G protein-coupled receptor kinase 6 (Homo sapiens) (UniProt P43250); conditions: at 1 µM
[9] = target: T1, Rhodopsin kinase GRK7 (Homo sapiens) (UniProt Q8WTQ7); conditions: at 0.1 µM
T1 sequence (whole entry): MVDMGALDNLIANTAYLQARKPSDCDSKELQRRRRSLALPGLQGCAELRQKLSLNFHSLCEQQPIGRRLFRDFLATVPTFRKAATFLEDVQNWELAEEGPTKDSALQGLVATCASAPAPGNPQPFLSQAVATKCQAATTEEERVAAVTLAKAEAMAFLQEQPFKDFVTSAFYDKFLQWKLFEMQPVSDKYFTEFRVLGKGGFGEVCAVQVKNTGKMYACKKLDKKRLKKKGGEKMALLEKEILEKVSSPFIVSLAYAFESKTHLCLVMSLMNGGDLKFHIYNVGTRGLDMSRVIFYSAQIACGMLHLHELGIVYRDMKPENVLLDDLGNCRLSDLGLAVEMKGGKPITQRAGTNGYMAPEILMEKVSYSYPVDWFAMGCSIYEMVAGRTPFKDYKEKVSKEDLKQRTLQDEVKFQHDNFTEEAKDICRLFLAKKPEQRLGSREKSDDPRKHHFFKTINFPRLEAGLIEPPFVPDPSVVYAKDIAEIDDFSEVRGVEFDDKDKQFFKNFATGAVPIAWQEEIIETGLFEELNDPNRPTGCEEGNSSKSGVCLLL

[10] = target: T1, Rhodopsin kinase GRK7 (Homo sapiens); conditions: at 1 µM

RAC-alpha serine/threonine-protein kinase (Homo sapiens), sequence (P31749 whole entry): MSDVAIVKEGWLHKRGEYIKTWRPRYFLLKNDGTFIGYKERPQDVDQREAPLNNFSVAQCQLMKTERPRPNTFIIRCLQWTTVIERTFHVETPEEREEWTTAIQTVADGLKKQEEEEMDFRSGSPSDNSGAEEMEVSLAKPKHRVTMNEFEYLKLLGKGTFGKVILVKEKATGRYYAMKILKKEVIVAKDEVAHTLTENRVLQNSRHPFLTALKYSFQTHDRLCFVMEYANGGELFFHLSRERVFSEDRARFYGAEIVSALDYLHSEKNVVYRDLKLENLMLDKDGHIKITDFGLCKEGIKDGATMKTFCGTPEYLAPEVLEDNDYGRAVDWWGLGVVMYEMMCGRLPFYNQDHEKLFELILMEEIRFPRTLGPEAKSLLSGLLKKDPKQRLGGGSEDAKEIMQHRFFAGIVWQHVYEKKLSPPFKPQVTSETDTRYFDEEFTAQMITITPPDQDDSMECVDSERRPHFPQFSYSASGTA

Compound | inhibition [1] | inhibition [2] | inhibition [3] | inhibition [4] | inhibition [5] | inhibition [6] | inhibition [7] | inhibition [8] | inhibition [9] | inhibition [10]
COc1ccc(-c2nn3ncccc3c2-c2ccnc(Nc3ccc(F)c(F)c3)n2)cc1 | 0.52% | 2.13% | 1.56% | 1.42% | 1.4% | 2.01% | 7.85% | 10.1% | 6.45% | 7.95%
CNC(=O)c1ncccc1Nc1nc(Nc2cc3c(cc2OC)CCCN3C(=O)CN(C)C)nc2[nH]ccc12 | 1.11% | 1.38% | 2.81% | 2.14% | 2.74% | 1.71% | 14.5% | 56.7% | 16.9% | 50.4%
COc1cc2c(cc1Nc1nc(Nc3cccc(F)c3C(N)=O)c3cc[nH]c3n1)N(C(=O)CN1CCN(C(C)C)CC1)CC2 | 0.64% | 1.39% | 1.31% | 3.18% | 1.35% | 3.89% | 7.5% | 26.5% | 6.57% | 18.7%
COc1cc(N2CCN(C(C)C)CC2)ccc1Nc1nc(Nc2cccc(F)c2C(=O)O)c2cc[nH]c2n1 | 0.12% | 0.67% | 1.27% | 1.08% | 0.73% | 2.08% | 6.59% | 10.8% | 3.79% | 5.95%
O=C1Nc2ccccc2/C1=C1\CCc2cc(O)ccc21 | 1.29% | 1.37% | 1.86% | 4.03% | 3.35% | 1.29% | 2.32% | 15% | 3.45% | 11.4%
CNC(=O)c1cncc(/C=C/c2ccccc2C)c1 | 0.63% | 1.08% | 2.41% | 2.34% | 1.3% | 1.52% | 3.92% | 8.41% | 3.15% | 0.44%
Cc1ccc(-c2cc3c(NC(=O)C4CC4)ncnc3o2)cc1 | 0.96% | 1.39% | 1.6% | 1.7% | 3.51% | 2.62% | 3.77% | -1.16% | 4% | 1.88%
O=C(Nc1n[nH]c2nnc(-c3cccnc3)cc12)C1CC1 | -0.73% | -0.67% | -0.56% | 0.1% | -0.57% | 5.03% | 3.53% | 0.48% | 2.31% | -1.4%
COc1cc(N2CCN(C(C)C)CC2)ccc1Nc1nc(Nc2cccc3ncccc23)c2cc[nH]c2n1 | -0.64% | -0.94% | -0.9% | -0.32% | 0.92% | 0.55% | -0.14% | -0.02% | -2.45% | 0.29%
FC(F)(F)CNc1nccc(-c2cnn3ncccc23)n1 | 0.05% | 0.65% | 1.43% | 0.42% | 0.5% | 1.33% | -2.66% | -0.41% | 3.21% | 0.87%
CN(C)CCNC(=O)Nc1ccc(N(C)c2ccnc(Nc3ccc(CS(C)(=O)=O)cc3)n2)cc1 | 1.23% | 0.77% | 1.42% | 0.96% | 1.47% | 1.13% | 2.73% | -0.52% | 3.11% | -0.51%
Cc1cc(O)cc(C)c1/C=C/c1cncc(C(N)=O)c1 | 0.41% | 1.41% | 1.8% | 1.63% | 1.06% | 1.18% | 2.81% | 0.48% | 0.88% | -1.37%
COc1ccccc1-c1cc(/C=C2\C(=O)Nc3ncc(Br)cc32)cc(Br)c1O | 0.67% | 0.15% | 1.96% | 2.36% | 1.93% | 0.61% | 5.35% | 30.3% | 28.7% | 57.2%
Nc1ncnc2occ(-c3ccc(NC(=O)Nc4cc(C(F)(F)F)ccc4F)cc3)c12 | 0.73% and -2.6% | 0.58% and -1.87% | 1.35% and -1.97% | 0.45% and -2.44% | 1.41% and -1.65% | 1.58% and 0.37% | 0.64% and -1.58% | -4.06% and -1.29% | 0.46% and 3.18% | -5.44% and -7.01%
CS(=O)(=O)Nc1ccc(-c2ccc3c(NC(=O)C4CC4)n[nH]c3c2)cc1 | 1.74% | 2.3% | 1.58% | 4.27% | 3.61% | 0.93% | 2.24% | 1.55% | 5.28% | 2.36%
CN(c1ccc(NC(=O)NCCN2CCOCC2)cc1)c1ccnc(Nc2ccc(CS(C)(=O)=O)cc2)n1 | 0.71% | -0.42% | 0.78% | 0.37% | 0.73% | 0.19% | 4.41% | 7.67% | 3.45% | 5.28%

Compound | inhibition [1] | inhibition [2] | inhibition [3] | inhibition [4] | inhibition [5] | inhibition [6] | inhibition [7] | inhibition [8] | inhibition [9] | inhibition [10]
Cc1cc(O)cc(C)c1/C=C/c1cncc(C(=O)OC(C)(C)C)c1 | 0.38% | 0.97% | 1.75% | 0.98% | 1.33% | 1.34% | 2.27% | 2.46% | 7.07% | 6.87%
CCOc1ccc2c(-c3ccnc(Nc4cc(OC)cc(C(F)(F)F)c4)n3)cnn2n1 | 0.02% | 0.45% | 0.01% | 0.53% | 0.18% | 0.45% | 2.38% | 0.28% | -0.23% | 16.9%
COc1ccc(Nc2ncc(-c3ccccc3)o2)cc1OC | -0.43% | 0% | -0.16% | 0.11% | -0.29% | 1.24% | -1.81% | -1.23% | -1.93% | 1.56%
Nc1nccc(-c2c(-c3ccc(F)cc3)ncn2C2CCNCC2)n1 | -2.52% and -0.57% | -1.44% and -0.36% | -2.1% and -0.23% | -2.04% and 0.22% | -2.91% and 1.34% | -1.79% and 2.95% | -0.3% and 1.54% | 1.28% and -0.27% | -9.73% and -0.04% | -3.87% and -0.11%
CC(C)c1ccc(-c2cc(-c3c[nH]nc3-c3ccccn3)ccn2)cc1 | 0.13% | 0.07% | -0.03% | 0.06% | 1.01% | 0.29% | -1.41% | -0.19% | 2.99% | 1.48%
NS(=O)(=O)c1cccc(N/C=C2\C(=O)Nc3ccccc32)c1 | 0.57% | 0.97% | 1.32% | 1.98% | 1.37% | 0.33% | 3.98% | 11.5% | 2.36% | 9.13%
Nc1nonc1-c1nc2cnccc2n1C1CC1 | 1.26% and -2.25% | 8.06% and 5.34% | 2.53% and -2.31% | 5.04% and 2.15% | 1.66% and -2.03% | 6.38% and 2.16% | 0.65% and 3.64% | 6.46% and 11.6% | -3.85% and 3.25% | -0.48% and 7.79%
Cn1c(-c2nonc2N)nc2cnccc21 | 0.27% | 0.36% | 2.48% | 1.66% | 1.14% | 1.35% | 3.53% | 4% | 4.22% | 2.15%
CS(=O)(=O)CCNCc1ccc(-c2ccc3ncnc(Nc4ccc(OCc5cccc(C(F)(F)F)c5)cc4)c3c2)o1 | 0.68% | 0.01% | 0.73% | 1.64% | 0.95% | 2.79% | 6.2% | 3.84% | 8.32% | 0.47%
COC(=O)Nc1nc2ccc(Oc3ccc(NC(=O)Nc4cc(C(F)(F)F)ccc4F)cc3)cc2s1 | -0.37% | -0.66% | -0.14% | -0.64% | 1.34% | -0.4% | -1.28% | -1.53% | -0.68% | 6.1%
COc1cc(Nc2ncc(-c3ccccc3)o2)cc(OC)c1 | 1.36% | 1.33% | 1.9% | 2.08% | 0.79% | 3.26% | 0.04% | -0.63% | 19.2% | 18.7%
N#Cc1ccc2c(-c3ccnc(NC4CC4)n3)c(-c3ccc(F)cc3)nn2c1 | 0.77% | -0.12% | 0.14% | 0.78% | 0.56% | 2.99% | 1.67% | 2.24% | 4.35% | 1.98%
COc1c(C(N)=O)cc(-c2ccc(Cl)cc2)cc1-c1ccc(S(N)(=O)=O)cc1 | 1.15% | 2.28% | 2.77% | 1.74% | 1.8% | 3.15% | 4.42% | 7.23% | 10.6% | 2.21%
CCN1CCC(C(=O)Nc2n[nH]c3nnc(-c4cccc(F)c4F)cc23)CC1 | -0.41% | -1.03% | -1.1% | -0.35% | -1.17% | 2.44% | -2.23% | 1.97% | 3.51% | -1.02%
O=C(O[C@H]1CN[C@H](C#Cc2cc3ncnc(Nc4ccc(OCc5cccc(F)c5)c(Cl)c4)c3s2)C1)N1CCOCC1 | 0.61% | 0.67% | 2.23% | 2.72% | 1.68% | 1.6% | 9.5% | 13.6% | 5.62% | 16%
